Screening data deposited in PubChem by National Center for Advancing Translational Sciences (NCATS).
TDP1 cell CPT: growth inhibition of DT40 Tdp1-/-;hTDP1 cells with camptothecin (screen for TDP1 inhibitors) | hit rate 12% among 420,000 | AID 686979 | chicken DT40 Tdp1-/-;hTDP1 cells + 20 nM CPT, ATP luminescence, 48 h | Potency, µM (highest dose often 46.2 µM), for the others: top-dose activity change, negative = growth inhibition, actives largely listed as inhibitors; further: potency means the concentration at half of the fitted maximal effect; nearly all actives have a fitted effect of over 55% in size
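Chicken DT40 Tdp1-/- cells complemented with human TDP1, 400 cells/well, exposed to compounds plus 20 nM camptothecin for at least 48 h at 37 C; viability read as ATP content by CellTiter-Glo luminescence.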
Giardia killer: Giardia lamblia killing. Giardia lamblia trophozoite viability. activity change, % at 7.66 µM, hits read low. hit rate 0.15% among 340,000; in the data active means activity change below about -80%; inconclusive means between about -30% and that limit;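 further: parasites exposed to compound for two days anaerobically before the ATP read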
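Luminescence from cellular ATP indicates surviving trophozoites (100 cells/well) following 48 hrs anaerobic compound treatment at 37 deg C; signal develops 15-30 min at room temperature.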
IL-1B inflam inh: inflammasome signaling inhibition, IL-1 beta readout | THP-1 LPS/ATP IL-1B secretion, AlphaLISA, 16 h; hits give low values | AID 743279 | hit rate 4.7% among 360,000 | activity change, % at 57.5 µM; in the data active means activity change below about -50%; inconclusive means mostly about -30% to -49%
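THP-1 cells pretreated 1 hr with compounds (up to 57.5 uM final), then stimulated with LPS (250 ng/mL final) plus ATP (1.25 mM final); secreted IL-1B measured by AlphaLISA after 16 hr, decreased signal indicating inhibition.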
ELG1 DNA repair: ELG1-dependent DNA repair inhibition | Potency, µM (doses to about 46.1 µM), inactives show top-dose activity change, negative = inhibition, usual class: inhibitors | hit rate 2.3% among 330,000 | HEK293T ELG1-luciferase reporter, luminescence, 16 h; DNA damage induced by 5-fluorouridine; further: potency means the concentration at half of the fitted maximal effect; nearly all actives have a fitted effect of over 55% in size
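Step one: seed 2,000 cells per well. Step two: pin-transfer compound or DMSO alongside 5-fluorouridine. Step three: incubate 16 hr, 37 °C, 5% CO2. Step four: add ONE-Glo, wait 30 min, read luminescence.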
TDP1 inh: inhibitors of human tyrosyl-DNA phosphodiesterase TDP1; hit rate 0.28% among 350,000; AID 485290; Q9NUW8; recombinant TDP1, AlphaScreen DNA substrate cleavage; Potency, µM (titrated, usually from 130 µM), without a hit: top-dose activity change, negative = inhibition, usual class: inhibitors; further: potency means the concentration at half of the fitted maximal effect; nearly all actives have a fitted effect of over 40% in size
Target sequence (Q9NUW8 whole entry, looked up): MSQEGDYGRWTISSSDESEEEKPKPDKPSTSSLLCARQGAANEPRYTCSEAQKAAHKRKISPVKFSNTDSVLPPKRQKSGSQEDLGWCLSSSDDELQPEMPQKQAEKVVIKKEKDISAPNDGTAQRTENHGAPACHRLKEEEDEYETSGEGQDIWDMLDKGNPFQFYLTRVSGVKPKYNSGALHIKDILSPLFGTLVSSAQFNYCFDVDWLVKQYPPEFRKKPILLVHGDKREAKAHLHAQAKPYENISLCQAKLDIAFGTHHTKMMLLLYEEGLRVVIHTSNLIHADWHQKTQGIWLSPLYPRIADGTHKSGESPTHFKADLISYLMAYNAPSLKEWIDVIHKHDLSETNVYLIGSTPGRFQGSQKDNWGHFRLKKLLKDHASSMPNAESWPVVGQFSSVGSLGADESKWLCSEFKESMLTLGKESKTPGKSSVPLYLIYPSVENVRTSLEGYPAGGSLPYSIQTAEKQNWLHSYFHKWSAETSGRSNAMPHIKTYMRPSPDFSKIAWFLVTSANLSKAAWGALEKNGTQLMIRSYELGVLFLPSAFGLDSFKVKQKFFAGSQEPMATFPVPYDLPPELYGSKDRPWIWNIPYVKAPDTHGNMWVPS
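Recombinant E. coli-expressed Tdp1 (1 nM) preincubated with compound 15 min at RT, then 5'-biotin/3'-phosphotyrosine-FITC DNA substrate (15 nM) added for 5 min. AlphaScreen beads (10 ug/ml) added, 10 min RT; tyrosine-FITC cleavage read as signal loss.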
TDP1 cell noCPT: qHTS for Inhibitors of human tyrosyl-DNA phosphodiesterase 1 (TDP1): qHTS in cells in absence of CPT; hit rate 15% among 420,000; DT40 Tdp1-/- hTDP1 cells, no CPT, ATP luminescence, 48 h; Potency, µM (highest dose often 46.2 µM), without a hit: at the top dose activity change, negative = growth inhibition, most hits filed as inhibitors; further: potency means the concentration at half of the fitted maximal effect; nearly all actives have a fitted effect of over 55% in size
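Chicken DT40 Tdp1-/- cells complemented with human TDP1, screened without camptothecin (DMSO vehicle only), 400 cells/well. Compounds pin-transferred, cells incubated at 37 °C for at least 48 hr. Growth read as ATP-dependent luminescence (CellTiter-Glo, 30 min at RT).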
The depositor's hits bear a star; ? = inconclusive; / = not tested or not shown; [ ] = remark or other dose. This is a sample that favours compounds with a hit; in the whole collection about 19% have one here. Unless noted, the call rests on the fitted dose curve; in most records, active means well fitted curve in the direction sought with a large enough effect; inconclusive means small, poorly fitted or top-dose-only effect, or another doubt; inactive means no such curve, though single readings can be large; an effect the other way counts as inactive or inconclusive. On the % scale 0 is the no-effect control and ±100 the full control effect.

SMILES	TDP1 cell CPT	Giardia killer	IL-1B inflam inh	ELG1 DNA repair	TDP1 inh	TDP1 cell noCPT
Cc1ncc2c(c1CNS(=O)(=O)N(C)C)CCN(C(=O)/C=C/c1cccc(F)c1)C2	-12.4%[9.04 µM]	/	/	/	/	-18.4%
CCOc1ccc(OCC)c(NC(=O)CSc2nc3c(c(=O)n(C)c(=O)n3C)n2C(C)C)c1	16.4µM*	-3.5	-81.3*	11.6µM*	7.3%	20.6µM*
CCOc1ccccc1N(CC(=O)Nc1cccc(OC)c1)S(=O)(=O)c1ccccc1	29.1µM*	?	10.1	-0.4%	-3.7%	?
COC(=O)c1ccc(NC(=O)CSc2n[nH]c(CC(C)C)n2)cc1	11.8%	/	/	/	/	5.2%
COc1ccccc1CNCc1ccc2c(c1)OCO2	-16.9%	/	-21.5	/	/	?
COc1cccc(C(=O)C[n+]2cccc3cc(OC)ccc32)c1	2.4%	-16.4	5.4	-5.7%	0.0%	-25.4%
C(COC1CC2CC1C1C2CC2OC21)OC1CC2CC1C1C2CC2OC21 (stereo unspecified)	?	-5.9	6.9	/	/	-22.0%
Cc1cccc(CN2CCN(C3CN(Cc4cn(Cc5ccc(Cl)cc5)nn4)S(=O)(=O)C3)CC2)c1 (stereo unspecified)	18.4µM*	/	-18.2	/	/	20.6µM*
CCOc1ccccc1CNC(=O)CSc1nnc(C)c2c(C)n(-c3ccccc3)nc12	?	/	/	/	5.6%	?
COc1cc(CCCN2C(N)=NC[C@@H]2Cc2ccc(O)cc2)cc(OC)c1OC	-5.1%	4.3	-0.9	?	5.0%	-11.4%
O=C(O)c1ccc(-c2ccc(/C=N/Nc3ccc([N+](=O)[O-])cc3)o2)cc1	?	5.7	5.2	17.9%	1.3%	-25.6%
Cc1ccc(C)c(N2CCN(C(=O)Cn3cnc4onc(-c5ccc(F)cc5)c4c3=O)CC2)c1	23.1µM*	/	/	/	-1.1%	?
COc1ccc2[nH]c(C(=O)N3CCC(CO)(Cc4cccc(C(F)(F)F)c4)CC3)c(C)c2c1	?	21.0	?	-15.4%	/	20.6µM*
O=C(Cn1ncn2c(cc3ccccc32)c1=O)NCc1ccc(F)cc1	5.8µM*	/	/	/	-5.9%	4.11µM*
CC(C)(CO)NCC#Cc1ccccc1	9.6%	-10.5	4.6	-4.7%	5.1%	10.4%
c1ccc(NC2=NCCCCS2)cc1	-25.5%	-8.6	12.4	?	-3.3%	-4.4%
Cc1ccc(S(=O)(=O)Cc2ccc(C(=O)N3CCN(Cc4ccccc4)CC3)o2)cc1	/	/	/	18.4µM*	-4.1%	/
C/C(=N\NC(=O)c1ccc(Cl)c(Cl)c1)c1cccc(NC(=O)C(C)C)c1	-7.7%	-5.4	0.0	-1.7%	2.0%	-23.0%
COc1cc(OC)c(C(=O)OCC(=O)NCCC2=CCCCC2)cc1OC	-18.6%	-10.7	3.5	0.6%	-0.7%	-20.3%
CCOC(=O)C1=CN(Cc2cccc(F)c2)S(=O)(=O)N(C)C1CCc1ccccc1 (stereo unspecified)	?	-8.1	24.4	-24.6%	-6.8%[56.1 µM]	?
Cc1ccnc2nc(C(=O)OCC(=O)Nc3ccc4c(c3)OCCO4)nn12	-11.6%	-2.9	4.8	?	0.8%	-6.4%
CCOC(=O)c1[nH]cnc1C(=O)Nc1ccccn1	-13.9%	-0.3	-63.9*	?	1.0%	-6.2%
CCOc1ccc(-n2c(N)c(-c3nc4ccccc4n3C)c3nc4ccccc4nc32)cc1	?	10.0	57.9	-17.6%	-0.6%	?
C[n+]1cc(C(=O)N2CCCCC2)ccc1/C=C/c1c[nH]c2ccccc12	0.3%	-9.9	10.9	3.1%	2.4%	-9.2%
CCc1ccc(N(C(=O)CCC(=O)Nc2cc(C)on2)C(C(=O)NC(C)(C)C)c2ccc(OC)cc2)cc1 (stereo unspecified)	?	-24.8	17.3	-24.6%	-9.9%	20.6µM*
SMILES	TDP1 cell CPT	Giardia killer	IL-1B inflam inh	ELG1 DNA repair	TDP1 inh	TDP1 cell noCPT
COc1ccc(OC)c(NC(=O)c2cc3c(cc2Cl)N2CCCCCC2=NS3(=O)=O)c1	?	-5.9	14.6	-14.0%	0.7%	16.4µM*
O=C(CNC(=O)c1ccccc1)N/N=C/c1cc(Br)ccc1O	7.31µM*	-12.3	60.5	-29.4%	2.7%	7.31µM*
CCCOc1ccc2oc(=O)c3c(c2c1)CCCN3C(=O)CN1CCN(C(=O)c2ccco2)CC1	/	/	/	-2.3%	4.2%	/
CCN(CC)CCCNc1nc2ccccc2c2nc(-c3ccncc3)nn12	?	-28.3	-102.3*	0.2%	/	20.6µM*
Cc1cc(C(=O)NCC23CC4CC(CC(C4)C2)C3)c(C)o1	/	/	/	6.8%	2.4%	/
O=C(C1CCN(S(=O)(=O)N2CCC3(CC2)OCCO3)CC1)N1CCC(Cc2ccccc2)CC1	?	-3.5	-64.3*	?	2.1%	?
O=C(Cn1nnc2ccccc21)c1cccc([N+](=O)[O-])c1	-10.2%	10.9	0.0	8.4%	1.2%	-15.5%
Cc1noc2ncnc(N3CCCC(C(=O)Nc4cc(F)ccc4F)C3)c12 (stereo unspecified)	13µM*	/	/	/	6.3%	11.6µM*
Clc1cccc(-n2cc(-c3ccccc3)c3c(N4CCCCC4)ncnc32)c1	16.4µM*	/	/	/	-7.8%	23.1µM*
C[n+]1cccc2c(Br)ccc([O-])c21	9.3%	-5.0	-2.9	11.0%	-5.1%	-26.4%
Cc1ccc(C)c(N2CCN(C(=O)CCCN3C(=S)NC(C)(C)CC3C)CC2)c1 (stereo unspecified)	18.4µM*	-6.4	-28.7	?	10.5%	10.3µM*
CCC(C)NC(=O)CSc1nc(-c2ccc(F)cc2)cc(C(F)(F)F)n1 (stereo unspecified)	-18.6%	/	/	/	-3.2%	?
CCOP(=O)(OCC)c1nc(/C=C/c2ccccc2)oc1NCc1ccccc1	?	-6.0	-74.9*	0.0%	-1.9%	?
Cc1ccc2ccc3cc(C(=O)Nc4ccc(C)c(F)c4)nc3c2[nH]1	?	/	/	/	-4.2%	16.4µM*
CCN(c1ccccc1)S(=O)(=O)c1ccc(NC(=O)c2nc(SC(C)C)ncc2Cl)cc1	20.6µM*	/	/	/	-4.7%	18.4µM*
